Source: PubChem BioAssay (National Center for Advancing Translational Sciences (NCATS))
HP1b binding inh: HTS for Inhibitors of HP1-beta Chromodomain Interactions with Methylated Histone Tails; Chromobox protein homolog 1 (Homo sapiens), P83916; AlphaScreen HP1-beta / biotin-H3K9me3 peptide binding; Potency, µM (highest dose often 114 µM), hits mostly inhibitors; 0.56% of 390,000 active; AID 540317, 2011; also: nearly all actives have a fitted effect of over 70% in size
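Compound inhibition of the preformed complex between 50 nM HP1-beta and 50 nM biotinylated H3K9me3 peptide was read by AlphaScreen. Buffer was PBS pH 7.4 with 0.01% Tween-20. Incubations ran 30 min at room temperature, with 10 ug/mL donor/acceptor beads.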
GLS inh: qHTS for Inhibitors of Glutaminase (GLS) | Glutaminase kidney isoform, mitochondrial (Homo sapiens), O94925 | GLS enzymatic activity, qHTS titration | Potency, µM (doses to about 45.5 µM), most hits filed as inhibitors | 0.21% of 410,000 active
Target sequence (O94925 whole entry, looked up, canonical isoform): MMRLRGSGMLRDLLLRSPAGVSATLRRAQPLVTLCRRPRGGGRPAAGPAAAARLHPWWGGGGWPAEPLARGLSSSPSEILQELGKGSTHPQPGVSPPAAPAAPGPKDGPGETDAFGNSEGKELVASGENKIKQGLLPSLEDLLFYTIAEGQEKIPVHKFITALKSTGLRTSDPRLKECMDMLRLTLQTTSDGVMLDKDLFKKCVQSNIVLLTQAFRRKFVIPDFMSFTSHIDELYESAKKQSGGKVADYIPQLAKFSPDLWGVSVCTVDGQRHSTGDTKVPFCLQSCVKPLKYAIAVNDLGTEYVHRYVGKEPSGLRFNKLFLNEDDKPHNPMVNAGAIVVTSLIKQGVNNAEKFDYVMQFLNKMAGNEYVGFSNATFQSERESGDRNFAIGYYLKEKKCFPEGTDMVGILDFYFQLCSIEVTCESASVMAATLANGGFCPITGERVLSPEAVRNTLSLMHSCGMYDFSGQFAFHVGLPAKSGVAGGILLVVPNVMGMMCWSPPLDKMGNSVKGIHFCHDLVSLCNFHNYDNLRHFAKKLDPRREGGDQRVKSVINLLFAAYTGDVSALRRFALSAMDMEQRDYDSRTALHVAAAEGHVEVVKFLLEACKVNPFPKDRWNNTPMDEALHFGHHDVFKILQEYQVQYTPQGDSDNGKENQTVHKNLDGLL
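Enzyme dispensed in phosphate buffer (45 mM, pH 8.2, 0.02% Tween-20), compounds pinned in, then 1 mM L-glutamine solution and the glutamate oxidase–HRP–Amplex Red mix added; fluorescence read immediately and again after 30 min at room temperature.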
BAZ2B inh: qHTS Assay for Inhibitors of BAZ2B. 4.4% of 360,000 active. AlphaScreen BAZ2B-H3K14Ac peptide displacement. Potency, µM (series often up to 114 µM), hits mostly inhibitors. Bromodomain adjacent to zinc finger domain protein 2B (Homo sapiens), Q9UIF8; also: nearly all actives have a fitted effect of over 60% in size
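Multi-concentration screen (max 110 uM) measuring displacement of acetylated histone H3 peptide from BAZ2B by AlphaScreen, using 50 nM protein, 50 nM peptide and 10 ug/mL streptavidin donor plus Ni-chelate acceptor beads.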
G9a block: qHTS Assay for Inhibitors of Histone Lysine Methyltransferase G9a | G9a H3K9 monomethylation, AlphaScreen, 2 h | Potency, µM (highest dose often 102 µM), usual class: inhibitors | Histone-lysine N-methyltransferase EHMT2 (Homo sapiens), Q96KQ7 | 8.8% of 350,000 active | AID 504332, 2011; also: nearly all actives have a fitted effect of over 75% in size
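Readings reflect AlphaScreen signal from monomethyl-H3K9 antibody detection. HMT at 20 nM; substrate b-H3K9 500 nM; cofactor SAM 20 uM; 2 h RT reaction; compounds tested as titrations in qHTS with 15 min preincubation.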
JMJD2A Tudor: qHTS Assay for Inhibitors of JMJD2A-Tudor Domain; AID 504339, 2011; 4.4% of 390,000 active; Potency, µM (series often up to 114 µM), actives largely listed as inhibitors; AlphaScreen JMJD2A-Tudor / H3K4me3 peptide binding; Lysine-specific demethylase 4A (Homo sapiens), O75164; also: nearly all actives have a fitted effect of over 50% in size
Numbers stand for hits; - = inactive; ? = inconclusive; . = no result shown; [ ] = dose if it differs, or a comment. Shown are actives, neighbours in structure and some others; about 10% of the full set was active somewhere. Calls follow the shape of the dose curve; as a rule, active = well fitted curve in the direction sought with a large enough effect; inconclusive = small, poorly fitted or top-dose-only effect, or another doubt; inactive = no such curve, though single readings can be large; an effect the other way counts as inactive or inconclusive.

SMILES | HP1b binding inh | GLS inh | BAZ2B inh | G9a block | JMJD2A Tudor
Cc1cc(OC(=O)c2ccc(Cl)cc2Cl)c([N+](=O)[O-])c(=O)[nH]1 | - | - | - | 79µM | -
CCc1ccc(C2NC(C(=O)O)CS2)cc1 (stereo not given) | . | . | ? | 3.5µM | .
O=S(=O)(c1cccc(-c2csc(-c3cccnc3)n2)c1)N1CCOCC1 | - | - | - | 71µM | -
COc1ccc(C(=O)NC(=S)NNC(=O)COc2ccccc2)cc1 | ? | - | - | . | -
CCCC(=O)NC(c1ccc(C)cc1)c1ccc2cccnc2c1O (stereo not given) | - | - | 14µM | - | 56µM
C=CCn1c(C)cc(C(=O)CSc2nc(N)cc(N)n2)c1C | - | - | ? | 32µM | -
CC(NCc1ccc2c(c1)OCO2)C(=O)NC1CCCCC1 (stereo not given) | - | - | - | - | ?
CC(C)(C)C(=O)CN1CCN(C2c3ccccc3-c3ccccc32)CC1 | - | - | - | 50.1µM | -
CCCOc1ccc(N2C(=O)CC(SCCN)C2=O)cc1 (stereo not given) | - | - | - | 3.55µM | -
Cc1cc(C(=O)N/N=C/c2cc(N=Nc3ccccc3)ccc2O)n[nH]1 | - | - | - | 50µM | ?
CCSc1nnc(NC(=O)CSc2sc3c(O)cc(=O)[nH]c3c2C#N)s1 | - | - | 79µM | ? | ?
Cc1cc(C)c(C)c(N=Nc2nc3ccccc3n2C)c1C | 13µM | - | 7.9µM | 11µM | 11µM
Cc1cc(C(=O)COC(=O)c2ccc(O)cc2)c(C)n1Cc1ccco1 | ? | - | 50µM | ? | ?
CN1CCN(c2nnc(-c3ccc(Cl)cc3)c3ccccc23)CC1 | - | - | - | -[2.33 µM] | -
CNc1c2cccc(C)c2nc2c(C(=O)NCCN(C)C)cccc12 | - | - | . | . | -
O=C(COc1ccc(/C=C\[N+](=O)[O-])cc1)N1CCOCC1 | - | - | - | 10µM | -
Cn1c(=O)c2c(nc(CN3CCC(C(N)=O)CC3)n2Cc2c(Cl)cccc2Cl)n(C)c1=O | - | - | - | -[12.7 µM] | -
CCC1(C)Cc2sc3c(=O)[nH]c(=S)[nH]c3c2CO1 (stereo not given) | - | - | ? | 3.55µM | -[11.4 µM]
Cc1cccc(NC(=S)N/N=C/c2cccn2Cc2ccc(F)cc2)c1 | - | - | 8.91µM | ? | -
OCC(O)[C@@H](O[C@H]1O[C@H](CO)[C@@H](O)[C@H](O)[C@H]1O)[C@H](O)[C@@H](O)CO (stereo not given in full) | - | - | - | - | -
COC(=O)[C@@]1(Sc2ccc(C)cc2)CC(=O)N(C(=O)c2ccccc2)[C@@H]1c1ccccc1 | . | - | . | . | .
C#CCOCCOCCOCCNc1nc(N2CCN(C(=O)[C@H](CCC(=O)O)n3cc([C@@H](N)[C@H](C)CC)nn3)CC2)nc(N2CCN(C(=O)[C@H](CCCCN)n3cc([C@@H](N)CC(N)=O)nn3)CC2)n1 | - | - | . | . | 5.6µM
Cc1ccc(C)n1-c1cccc(C(=O)O)c1 | . | . | 7.1µM | 4.5µM | .
CCN(Cc1ccccc1)c1ccc(N=Nc2nn(C)c(C)c2[N+](=O)[O-])cc1 | ? | - | 8.9µM | 10µM | 6.3µM
CCOC(=O)c1c(C)nc2sc(C(=O)Nc3ccc(OC)cc3)c(N)c2c1-c1ccc(OC)cc1 | - | - | - | - | -
SMILES | HP1b binding inh | GLS inh | BAZ2B inh | G9a block | JMJD2A Tudor
O=C(/C=C/c1ccc(S(=O)(=O)N2CCOCC2)cc1)NC(CO)C(O)c1ccc([N+](=O)[O-])cc1 (stereo not given) | - | - | . | . | -
CCOC(=O)CSc1nc(-c2ccccc2)ns1 | - | ? | - | 8.9µM | -
Cc1ccc(-c2nc3ncccc3o2)cc1NC(=O)c1ccccc1 | - | - | - | - | -
C=CCn1c(O)c(N=Nc2ccccc2C)c2ccccc21 | ? | - | - | 4µM | ?
CN1C(=O)c2oc3ccccc3c(=O)c2C1c1ccccn1 (stereo not given) | - | - | ? | 28.2µM | 31.6µM
CCCCSCc1nc2ccccn2c1Br | - | - | - | 12.6µM | -
NS(=O)(=O)c1ccc(CCNC(=S)NC2CCCCC2)cc1 | - | - | - | - | -
O=C(c1ccc(Br)o1)N1CCN=C1SCc1cccc(F)c1 | - | - | - | - | -
CCN(CC)c1ccc(N=Nc2ncn[nH]2)cc1 | - | - | . | 1µM | ?
CNCCCCOc1ccccc1-c1ccccc1 | ? | - | 56.2µM | ? | 0.631µM
O=C1CCCC(=NCc2ccco2)C1 | - | - | - | - | -
O=C(NNC(=O)c1n[nH]c(=O)c2ccccc12)c1ccc(Br)cc1 | - | - | - | -[12.7 µM] | -
COc1cc(-c2cc(C(=O)OCC(=O)NC3CC3)c3ccccc3n2)cc(OC)c1OC | - | - | . | . | -
O=C1c2c(O)cc(O)cc2O[C@H](c2ccc(O)c(O)c2)[C@@H]1O | . | . | ? | - | .
COc1cc(CC2COC(c3ccc(O)c(OC)c3)C2COC(C)=O)ccc1O (stereo not given) | ? | 11µM | 40µM | ? | 50µM
COCCCNC(=O)C1CC(=O)N(CCc2ccc(OC)c(OC)c2)C1 (stereo not given) | - | - | - | -[0.501 µM] | -
CCCc1nnc(NC(=O)CS(=O)(=O)c2ccc(C)cc2)s1 | - | - | - | - | -
Cc1cc(C=O)c(C)n1-c1cccc(C(=O)O)c1 | - | - | 79µM | 40µM | -
CC(=O)C[C@@H](O)CC(=O)[C@@H]1OC(=O)CC/C=C\Cc2ccccc21 | - | - | - | -[2.33 µM] | -
COc1ccccc1CN(C)CC(=O)Nc1ccc(Cl)cc1C(F)(F)F | ? | - | 50µM | 8.9µM | 3.5µM
COc1ccc(-c2nnc(SCC(=O)Nc3cc(OC)ccc3OC)nc2-c2ccc(OC)cc2)cc1 | - | - | 7.9µM | - | ?
C[C@H](NS(=O)(=O)c1ccc(Cl)cc1)C(=O)OCC(=O)NC(=O)Nc1ccc2c(c1)OCCO2 | - | - | - | - | -
O=C(Nc1ccc(F)cc1F)c1c2c(nc3ccccc13)C(=O)N(C1CCCCC1)C2 | - | - | - | - | -
c1ccc(CCNc2ncnc3sccc23)nc1 | - | - | - | ? | -
COc1ccc(-c2c(-c3cc(OC)cc(OC)c3)n(C)c3ccc(-c4ccc(OC)cc4F)cc23)cc1 | - | - | - | -[0.501 µM] | -
CCCCN1CCc2c1nc1ccc(Br)cc1c2N | - | - | - | -[12.7 µM] | -
CCCc1c(O)nc(SCCN(CC)CC)[nH]c1=O | - | - | - | -[12.7 µM] | -
CCOc1ccc(Nc2n[nH]c(=S)s2)cc1 | - | - | - | - | ?
